High-throughput results (PubChem BioAssay)
Sampled rows, rich in hits. Any-hit rate of the full collection: about 0.75%.
TSHR antagonist – human thyrotropin receptor antagonism | AID 504810 | TSHR-expressing cells, TSH-stimulated cAMP HTRF, 2 h; stronger effect = lower value | activity change, negative = inhibition, % at 11.5 µM | actives 0.2% (n = 330,000);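 active = activity change below a set negative limit, meaning inhibition stronger than a set level, cut at about -70% in these data; inconclusive = activity change between two set negative limits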; also: % is scaled to controls: 0 for no effect and ±100 for the full control effect
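Cell-based HTRF cAMP assay; TSHR cells + compound, TSH EC80 (4nM final), 2 h, 37 deg C. Lysis with anti-cAMP cryptate and cAMP-d2, 30 min RT, read 665/620 nm.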
PKM2 activator – PKM2 (human) enzyme activation | P14618 | purified PKM2, Kinase-Glo ATP luminescence, activation; response scale: 0% is enzyme alone, no compound | Potency, µM (doses to about 57.5 µM), for the others: at the highest dose activation, actives largely listed as activators | actives 0.34% (n = 260,000) | AID 1631; also: potency is read from the fitted curve at half-maximal effect; % is scaled to controls: 0 for no effect and ±100 for the full control effect; nearly all actives have a fitted effect of over 55% in size
Target sequence (P14618 whole entry, looked up): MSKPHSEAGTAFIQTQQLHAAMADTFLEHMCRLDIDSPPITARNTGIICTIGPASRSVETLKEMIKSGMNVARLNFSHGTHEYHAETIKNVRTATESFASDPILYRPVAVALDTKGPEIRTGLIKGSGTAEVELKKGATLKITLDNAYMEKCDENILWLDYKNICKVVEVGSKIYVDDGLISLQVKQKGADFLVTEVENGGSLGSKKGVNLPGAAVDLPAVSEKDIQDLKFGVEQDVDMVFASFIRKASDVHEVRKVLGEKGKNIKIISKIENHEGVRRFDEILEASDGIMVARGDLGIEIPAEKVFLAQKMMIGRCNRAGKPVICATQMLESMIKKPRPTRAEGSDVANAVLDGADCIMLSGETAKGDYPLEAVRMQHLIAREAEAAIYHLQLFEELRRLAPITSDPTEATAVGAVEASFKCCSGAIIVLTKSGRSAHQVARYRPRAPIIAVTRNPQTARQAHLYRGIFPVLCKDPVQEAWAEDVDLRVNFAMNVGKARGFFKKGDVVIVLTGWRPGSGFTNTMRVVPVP
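ATP formation by purified human PK-M2, quantified via coupled luciferase luminescence after 1 h at room temperature with 0.1 mM ADP and 0.5 mM PEP final.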
TCR activator – T cell receptor activation. primary human leukocytes, anti-CD3, IL-2 HTRF, 48 h. Potency, µM (highest dose often 9.22 µM), inactives show top-dose activation of IL-2 secretion, actives largely listed as activators. 330,000 tested, under 10 active; also: % of control where 0% means no effect
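Activity was scored as IL-2 release from primary human leukocytes given only a TCR signal (a-CD3 beads) plus compound for 48 hr. Detection used a two-antibody HTRF format read at 665nm.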
uPA surface inh – inhibitors of cell surface uPA generation; cell surface uPA generation assay, qHTS; Potency, µM (top dose mostly 38.3 µM), for the others: at the top dose activity change, negative = inhibition, actives largely listed as inhibitors; actives 0.31% (n = 330,000); active = well fitted inhibition curve with a large enough effect; inconclusive = small, poorly fitted or top-dose-only effect; inactive = no such curve, though single readings can be large or run the other way; tested in mouse RAW 264.7 cells; also: potency is read from the fitted curve at half-maximal effect; % is scaled to controls: 0 for no effect and ±100 for the full control effect; nearly all actives have a fitted effect of over 55% in size
Numbers without * were called inactive; ? = inconclusive; · = not tested or not shown; [ ] = another dose, or the depositor's remark. Unless noted, calls follow the shape of the dose curve; as a rule, active = well fitted curve in the direction sought with a large enough effect; inconclusive = small, poorly fitted or top-dose-only effect, or another doubt; inactive = no such curve, though single readings can be large; an effect the other way counts as inactive or inconclusive.

SMILES	TSHR antagonist	PKM2 activator	TCR activator	uPA surface inh
CCCn1c(-c2ccc(F)cc2)nc2c(NC3CCN(Cc4ccccc4)CC3)nc(C)nc21	·	-3%	·	·
O=C(NCc1ccccc1)c1cc(-c2cccc(O)c2)on1	-1	-2%	-3%	2.8µM*
CCOC(=O)c1ccc(Nc2cc(C)nc(-c3ccccc3)n2)cc1	18	·	14%	5µM*
O=C(Nc1nc(-c2ccccn2)cs1)c1ccc2c(c1)OCCO2	-15	4%	6%	2.5µM*
Cn1c(CN2CCCC2)nc2cc(NC(=O)c3cccs3)ccc21	4	-5%	0%[46.1 µM]	-7%
COc1ccc(-c2cccc(-c3cc(=O)oc4cc(OC)cc(OC)c34)c2)cc1	2	·	-4%[46.1 µM]	0.79µM*
COc1ccccc1N1CCN(S(=O)(=O)CCNC(=O)c2ccccc2Br)CC1	6	·	9%	0%
O=[N+]([O-])c1cc(Br)c(O)c(C=Nc2ccc(N3CCOCC3)cc2)c1	-86*	5%	3%	-3%
CN(C)/C(Cn1cncn1)=C1/N=C(c2c(F)cccc2F)OC1=O	-3	25µM*	-2%	7%
Oc1[nH]c(N=C2N=c3ccccc3=N2)c2ccccc12	12	-8%	3%	-17%
Cc1nnc(NC(=O)C2CC(=O)N(Cc3ccccc3)C2)s1 (stereo not drawn)	10	0%	2%	-1%
COc1ccc(NS(=O)(=O)c2cccc(C(=O)N3CCN(Cc4ccc5c(c4)OCO5)CC3)c2)cc1	-5	·	-2%	-10%
O=C(O)CCSCCCN1C(=O)c2cccc3cccc(c23)C1=O	-29	-3%	1%	10%
CCOC(=O)C1(Cc2ccccc2)C(=O)N(CCCN(C)C)c2ccccc21 (stereo not drawn)	·	·	-4%	3%
CCCCCCOC(=O)CC1CC(C(C)=O)C1(C)C (stereo not drawn)	·	·	-2%	4%
Cc1ccc(S(=O)(=O)c2c(C(=O)c3ccccc3)cnc3cc4c(cc23)OCCO4)cc1	-83*	-17%	-7%[46.1 µM]	-7%
Cc1ccc(-c2nn(CCC(=O)O)cc2/C=C\C(=O)c2ccc(Br)cc2)cc1	-12	0%	-3%	6.3µM*
O=S1(=O)c2ccc(Br)cc2N2CCC[C@@H]2CN1Cc1ccc(Cl)cc1	·	·	-4%	?
Cc1cccc(NC(=O)c2onc3c2CCCC3)c1C	0	-9%	3%	-7%
COc1ccc(NC(=O)c2ccc(C)cc2)cc1	-1	-6%	·	10µM*
COC(=O)c1c(N2C(=O)CC(Sc3ccccc3C(=O)O)C2=O)sc2c1CCCC2 (stereo not drawn)	6	7.9µM*	-6%	-3%
CS(=O)(=O)N1CCN(C(=O)Cc2cccs2)CC1	0	0%	1%	·
CCN(CC)S(=O)(=O)c1cc(NC(=O)NCCCl)ccc1C	-71*	2%	7%	4%
O=C(O)CC1S/C(=N/N=C/c2ccc(-c3ccccc3[N+](=O)[O-])o2)NC1=O (stereo not drawn)	-1	-17%	4%	-2%
O=c1[nH]c(=O)c2nc(-c3ccc(Cl)cc3)cnc2[nH]1	-3	1%	-3%	-7%
SMILES	TSHR antagonist	PKM2 activator	TCR activator	uPA surface inh
O=C(N/N=C/c1ccc([N+](=O)[O-])o1)c1cc2ccccc2o1	4	0%	-46%	2.5µM*
COC1=C(N)C(=O)c2nc(-c3nc(C(=O)O)c(C)c(-c4ccc(OC)c(OC)c4O)c3N)ccc2C1=O	-72*	-1%	-15%	-84%
CCOc1cc(/C=N/Nc2nc(N3CCCCC3)nc(N3CCCCC3)n2)ccc1OC(=O)c1ccco1	10	2%	-2%	13µM*
COCCN(C(=O)COC(=O)C1CCC(C(C)(C)C)CC1)c1c(N)n(Cc2ccccc2)c(=O)[nH]c1=O (stereo not drawn)	-7	·	-3%	10µM*
COc1cc(OC)cc(C(=O)NNC(=O)c2ccccn2)c1	-8	-2%	-5%[46.1 µM]	3%
CC(C)NC(=O)NC(=O)CSc1ncc(C(F)(F)F)cc1Cl	6	14µM*	-1%	·
O=S(=O)(Nc1ccc2ccccc2n1)c1ccc2c(c1)CCO2	12	11µM*	8%	1%
CCOc1cc(/C=C2/C(=O)ON=C2C)ccc1OCc1ccccc1F	14	16µM*	0%	-19%
Cc1ccc(Cn2ccsc2=NC(=O)COC(=O)c2ccc(NC(=O)CC#N)cc2)cc1	1	·	0%	16%
COc1ccc(C(=O)N[C@H](C(=O)Nc2nc3ccccc3[nH]2)C(C)C)cc1	6	·	5%	-5%
CCOC(=O)c1c(N)sc(C(=O)Nc2ccccc2)c1C	-5	-16%	-9%	7.9µM*
Clc1cccc(Cl)c1C1Nc2cccc3cccc(c23)N1	-70*	5%	7%	-4%
COc1ccccc1N1CCN(C(=O)c2ccc(NS(=O)(=O)c3ccc(C)cc3)cc2)CC1	0	8.9µM*	1%	0%
COc1cc(OC)c2c(-c3cccc(-c4ccc(OC(F)(F)F)cc4)c3)cc(=O)oc2c1	-5	·	-1%[46.1 µM]	10%
CCCCCCCCCCCC1N=C(N)NC(CCCO)=C1C(=O)OC (stereo not drawn)	·	·	2%	-5%
COC(=O)CCC(=O)OC1(C)C(=O)C=C2C=C(C3CC3)N(c3ccc(OC)cc3)C=C2C1=O (stereo not drawn)	·	-1%[11.5 µM]	·	·
Cc1ccc(S(=O)(=O)Nc2ccc3c(c2)n(C)c(=O)n3C)cc1	7	10%	-4%	-8%
O=c1[nH]c2ccccc2c(O)c1-c1ccccc1[N+](=O)[O-]	9	0%	-3%	4%
CC1CC(=O)N(c2ccc(C(C)C)cc2)C(=O)C1	-118*	-2%	·	2%
CC1CN(CC(=O)NN=C(c2ccccc2)c2ccccc2)CC(C)O1 (stereo not drawn)	-8	0%	-2%	-3%
COc1ccccc1NC(=O)Nc1ccccc1C(=O)NCCCN1CCOCC1	15	7%	-1%	-1%
Oc1ccc(-n2cccc2/C=N/n2cnnc2)cc1	12	1%	3%	-8%
CSCCOC(=O)c1[nH]c2c(c1C)C(=O)CC(c1ccco1)C2 (stereo not drawn)	-1	22µM*	3%	?
Cc1ccc(OCc2cc(C(=O)NC3CCCCC3)no2)cn1	-109*	0%[0.46 µM]	0%	-26%
O=C1OC(c2ccccc2)=C/C1=C\N1CCOCC1	-8	13%	1%	0%
COc1cc(Nc2nc3c(N)cc(C(F)(F)F)cc3nc2-c2ccccc2)cc(OC)c1OC	·	·	4%	10%
O=C(NCCN1CCOCC1)c1ccc(N2CCCC2)c([N+](=O)[O-])c1	32	-5%	-1%	2%
CN(c1ccccc1)c1ncnc2c1ncn2C	·	·	-5%	1%
COc1ccccc1NC(=S)N(Cc1ccco1)Cc1cc2cccc(C)c2[nH]c1=O	0	-3%	-6%	-2%
COc1ccc(S(=O)(=O)N2CCc3ccccc3C2)cc1OC	14	3%	-2%	-3%
